This passage reports outcome results from PubChem BioAssay (EPA / NIEHS).

Structures are written as SMILES. Records with an inconclusive call do not appear. The source made the active and inactive calls. Rule for the calls: active = hit-call score of the fitted dose curve at least 0.9, where 1 is the maximum; inconclusive = response in the unintended direction; inactive = score below 0.9.

System in one assay: not listed separately
The assay is described as follows: ATG_XTT_Cytotoxicity: Cytotoxicity Assessment in the Attagene TRANS-FACTORIAL HepG2 Assay (AID 2283584). The method in brief:
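Viability endpoint from XTT after 24 h chemical exposure of reporter-transfected human HepG2 liver cells; signal loss fitted relative to DMSO negative control.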
Turning to `CCOC(=O)C1=NOC(c2ccccc2)(c2ccccc2)C1`, the compound was classed as inactive.

As for `C=CC(C)(O)CC/C=C(\C)CC` (stereo unspecified), the compound was classed as inactive.

Turning to `CO[Si](CCCS)(OC)OC`, the compound was classed as inactive.

In the case of `CC(C)(C)N`, the outcome was inactive.

With `CCCC(C)C(=O)OCC` (stereo unspecified), the compound was classed as inactive.

As for `COc1cc(C)ccc1O`, the compound was classed as inactive.

`CC1CCC(C(C)(C)S)C(=O)C1` (stereo unspecified): the compound was called inactive.

In the case of `CCCSSCCC`, the compound was called inactive.

With `CC1CC(=O)CC(C)(C)C1` (stereo unspecified), the outcome was inactive.

System in the next assay: not listed separately
In words: TOX21_p53_BLA_p2_viability: Viability Assessment in the Tox21 HCT-116 p53 Agonism Beta-lactamase Assay, Phase 2 (AID 2283591).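 Note: compound exposure lasted 16 h at 37 °C; actives lower the ATP signal meaning cytotoxicity.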 The method, boiled down:
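HCT-116 p53-bla cells (4000/well) rested 5 h at 37C, then received compounds in DMSO (217-fold dilution) for 16 h at 37C, 5% CO2. After the CCF4 read, CellTiter-Glo was added; ATP luminescence was read after 30 min at room temperature.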
As to `Cc1ccccc1CCO`, the compound was called inactive.

As for `Cc1cccc(C(C)(C)C)c1O`, the compound was called inactive.

As for `CCCCCCOC(=O)CCCCC(=O)OCCCCCC`, the result was inactive.

Consider `CCOC(=O)c1ccccc1C`, for which the call was inactive.

On to `CCCCCCCC(=O)OCC(COC(=O)CCCCCCC)OC(=O)CCCCCCC`, for which the call was inactive.

For `CC(=O)c1ccc(S(=O)(=O)NC(=O)NC2CCCCC2)cc1`, the outcome was inactive.

On to `CC(C)c1cc(C(C)C)cc(C(C)C)c1`, for which the compound was called inactive.

As for `CC1=CCC2CC1C2(C)C` (stereo unspecified), the call was inactive.

Consider `C=C(C)C(=O)OCCOC(=O)C(=C)C`, for which the outcome was inactive.

As for `CC12CCC(CC1)C(C)(C)O2`, the result was inactive.

`O=C(OCc1ccccc1)c1ccc(O)cc1`: the compound was classed as inactive.

As for `O=C(O)C1CCC(C(=O)O)CC1` (stereo unspecified), the outcome was inactive.

Take `CC(C)=CCl`: the compound was called inactive.

As for `CCCCNC(=S)NCCCC`, the call was inactive.

On to `C=C[Si](OCCOC)(OCCOC)OCCOC`, for which the compound was classed as inactive.

As to `OCCCc1ccccc1`, the compound was classed as inactive.

Consider `CC(C)COC(=O)CC(C(=O)OCC(C)C)S(=O)(=O)O` (stereo unspecified), for which the call was inactive.

For `CC(=O)C(C)C`, the outcome was inactive.

For `CCc1cccc(C)c1N`, the call was inactive.

For `O=S(=O)(O)c1ccc(N=Nc2c(O)ccc3ccccc23)cc1`, the compound was called inactive.

For the compound `C=C[C@@]1(C)CC(=O)[C@]2(O)[C@@]3(C)[C@@H](O)CCC(C)(C)[C@@H]3[C@H](O)[C@H](OC(C)=O)[C@@]2(C)O1`, the compound was called inactive.

As to `O=c1c(O)c(-c2ccc(O)cc2O)oc2cc(O)cc(O)c12`, the compound was classed as inactive.

On to `CCCC1CCCC(=O)O1` (stereo unspecified), for which the compound was classed as inactive.

A further assay addresses Cellular tumor antigen p53 (Homo sapiens) (UniProt P04637). In words: TOX21_p53_BLA_p2_ratio: Tox21 HCT-116 p53 Agonism Beta-lactamase Assay, Ratio, Phase 2 (AID 2283592). The method in brief:
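Gain-of-signal p53 agonism was scored from the beta-lactamase FRET ratio (460/530 nm, 405 nm excitation) in HCT116 cells treated 16 h at 37C, 5% CO2, with DMSO serving as negative control and baseline.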
Consider `Cc1cccc(C(C)(C)C)c1O`, for which the outcome was inactive.

Regarding `CCC(C)C(=O)OCCc1ccccc1` (stereo unspecified), the result was inactive.

As for `CCCCCCCC(=O)OCC(COC(=O)CCCCCCC)OC(=O)CCCCCCC`, the result was inactive.

For the compound `C=CC(=O)OCCCCCCCC(C)C`, the result was inactive.

Regarding `COC(=O)CC(C)CCC=C(C)C` (stereo unspecified), the outcome was inactive.

In the case of `CC12CCC(CC1)C(C)(C)O2`, the outcome was inactive.

Turning to `O=C(OCc1ccccc1)c1ccc(O)cc1`, the outcome was inactive.

Consider `O=C(O)C1CCC(C(=O)O)CC1` (stereo unspecified), for which the result was inactive.

`CCCCNC(=S)NCCCC`: the result was inactive.

Turning to `OCCCc1ccccc1`, the outcome was inactive.

For `CC(C)COC(=O)CC(C(=O)OCC(C)C)S(=O)(=O)O` (stereo unspecified), the outcome was inactive.

For the compound `O=C(O)CCCC(=O)O`, the outcome was inactive.

For `O=S(=O)(O)c1ccc(N=Nc2c(O)ccc3ccccc23)cc1`, the outcome was inactive.

Take `C=C[C@@]1(C)CC(=O)[C@]2(O)[C@@]3(C)[C@@H](O)CCC(C)(C)[C@@H]3[C@H](O)[C@H](OC(C)=O)[C@@]2(C)O1`: the result was inactive.

System in another assay: not listed separately
In words: TOX21_p53_BLA_p3_viability: Viability Assessment in the Tox21 HCT-116 p53 Agonism Beta-lactamase Assay, Phase 3 (AID 2283593).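 Note: cells exposed to compound for 16 h before reading.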 The method in brief:
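HCT-116 cells (4000/well) rested 5 h at 37C, then got DMSO compounds by pin tool (217-fold dilution) for 16 h at 37C, 5% CO2. After the bla read, CellTiter-Glo was added and luminescence read at 30 min, room temperature.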
Consider `Cc1ccccc1CCO`, for which the compound was classed as inactive.

Take `COC(=O)c1ccccc1C`: the result was inactive.

Regarding `CCCCCCOC(=O)CCCCC(=O)OCCCCCC`, the result was inactive.

Take `CCOC(=O)c1ccccc1C`: the compound was classed as inactive.

As to `CCCCCCCC(=O)OCC(COC(=O)CCCCCCC)OC(=O)CCCCCCC`, the outcome was inactive.

In the case of `C=CC(=O)OCCCCCCCC(C)C`, the compound was classed as inactive.

As for `C=CC(=O)OCCCCCCCCCC`, the outcome was inactive.

`CC(=O)c1ccc(S(=O)(=O)NC(=O)NC2CCCCC2)cc1`: the compound was classed as inactive.

In the case of `CC1=CCC2CC1C2(C)C` (stereo unspecified), the compound was classed as inactive.

Turning to `COC(=O)CC(C)CCC=C(C)C` (stereo unspecified), the compound was classed as inactive.

Turning to `C=C(C)C(=O)OCCOC(=O)C(=C)C`, the compound was called inactive.

On to `CC12CCC(CC1)C(C)(C)O2`, for which the outcome was inactive.

For the compound `O=C(OCc1ccccc1)c1ccc(O)cc1`, the compound was classed as inactive.

As for `O=C(O)C1CCC(C(=O)O)CC1` (stereo unspecified), the outcome was inactive.

In the case of `CC(C)=CCl`, the result was inactive.

Consider `CCCCNC(=S)NCCCC`, for which the result was inactive.

With `C=C[Si](OCCOC)(OCCOC)OCCOC`, the result was inactive.

With `OCCCc1ccccc1`, the result was inactive.

Consider `CC(C)COC(=O)CC(C(=O)OCC(C)C)S(=O)(=O)O` (stereo unspecified), for which the call was inactive.

On to `O=C(O)CCCC(=O)O`, for which the compound was called inactive.

Turning to `CCc1cccc(C)c1N`, the outcome was inactive.

As for `O=S(=O)(O)c1ccc(N=Nc2c(O)ccc3ccccc23)cc1`, the call was inactive.

In the case of `C=C[C@@]1(C)CC(=O)[C@]2(O)[C@@]3(C)[C@@H](O)CCC(C)(C)[C@@H]3[C@H](O)[C@H](OC(C)=O)[C@@]2(C)O1`, the result was inactive.

As to `O=c1c(O)c(-c2ccc(O)cc2O)oc2cc(O)cc(O)c12`, the result was inactive.

In the case of `CCCC1CCCC(=O)O1` (stereo unspecified), the compound was classed as inactive.

The target of the next assay is Cellular tumor antigen p53 (Homo sapiens) (UniProt P04637). In words: TOX21_p53_BLA_p3_ratio: Tox21 HCT-116 p53 Agonism Beta-lactamase Assay, Ratio, Phase 3 (AID 2283596). The method in brief: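 HCT116 p53-bla cells (4000/well) given compound in DMSO (217-fold dilution) after 5 h, incubated 16 h at 37C. CCF4-AM substrate 2 h at room temperature; 460/530 nm emission ratio, gain fitted against DMSO.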
Cellular tumor antigen p53 (Homo sapiens), sequence (P04637 whole entry, looked up): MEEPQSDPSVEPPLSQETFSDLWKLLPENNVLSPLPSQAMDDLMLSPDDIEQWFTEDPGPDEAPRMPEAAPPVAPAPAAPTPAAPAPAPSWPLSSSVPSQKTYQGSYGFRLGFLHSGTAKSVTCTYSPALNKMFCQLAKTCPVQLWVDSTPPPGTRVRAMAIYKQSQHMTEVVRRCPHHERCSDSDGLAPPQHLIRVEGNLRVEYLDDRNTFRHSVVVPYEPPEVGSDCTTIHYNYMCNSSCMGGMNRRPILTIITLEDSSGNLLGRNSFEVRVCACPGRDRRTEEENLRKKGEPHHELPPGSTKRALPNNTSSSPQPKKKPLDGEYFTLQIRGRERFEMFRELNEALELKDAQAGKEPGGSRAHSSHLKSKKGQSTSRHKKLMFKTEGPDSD
Consider `Cc1ccccc1CCO`, for which the outcome was inactive.

In the case of `CCOC(=O)C1=NOC(c2ccccc2)(c2ccccc2)C1`, the result was inactive.

On to `Cc1cccc(C(C)(C)C)c1O`, for which the result was inactive.

On to `COC(=O)c1ccccc1C`, for which the outcome was inactive.

Consider `CCCCc1ccc(Cl)cc1`, for which the result was inactive.

For `CCC(C)C(=O)OCCc1ccccc1` (stereo unspecified), the outcome was inactive.

For the compound `C=CC(C)(O)CC/C=C(\C)CC` (stereo unspecified), the outcome was inactive.

In the case of `CCCCCCCC(=O)OCC(COC(=O)CCCCCCC)OC(=O)CCCCCCC`, the result was inactive.

`C=CC(=O)OCCCCCCCC(C)C`: the result was inactive.

As for `CO[Si](CCCS)(OC)OC`, the result was inactive.

As to `C=CC(=O)OCCCCCCCCCC`, the result was inactive.

Turning to `CC(=O)c1ccc(S(=O)(=O)NC(=O)NC2CCCCC2)cc1`, the result was inactive.

In the case of `CC(C)c1cc(C(C)C)cc(C(C)C)c1`, the result was inactive.

As for `COC(=O)CC(C)CCC=C(C)C` (stereo unspecified), the outcome was inactive.

For the compound `C=C(C)C(=O)OCCOC(=O)C(=C)C`, the outcome was inactive.

For the compound `CC12CCC(CC1)C(C)(C)O2`, the outcome was inactive.

On to `CC1=CC(C)C(C=O)CC1` (stereo unspecified), for which the outcome was inactive.

As for `O=C(OCc1ccccc1)c1ccc(O)cc1`, the result was inactive.

As to `CC(C)(C)N`, the outcome was inactive.

As for `O=C(O)C1CCC(C(=O)O)CC1` (stereo unspecified), the outcome was inactive.

For `CC(C)=CCl`, the outcome was inactive.

As for `CCCC(C)C(=O)OCC` (stereo unspecified), the result was inactive.

Turning to `COc1cc(C)ccc1O`, the result was inactive.

On to `CCCCNC(=S)NCCCC`, for which the result was inactive.

Take `CC1CCC(C(C)(C)S)C(=O)C1` (stereo unspecified): the outcome was inactive.

In the case of `C=C[Si](OCCOC)(OCCOC)OCCOC`, the result was inactive.

With `OCCCc1ccccc1`, the result was inactive.

On to `CCCSSCCC`, for which the result was inactive.

Take `O=C(O)CCCC(=O)O`: the result was inactive.

For `CC(=O)C(C)C`, the outcome was inactive.

For `CCc1cccc(C)c1N`, the outcome was inactive.

As for `O=S(=O)(O)c1ccc(N=Nc2c(O)ccc3ccccc23)cc1`, the result was inactive.

As to `CC1CC(=O)CC(C)(C)C1` (stereo unspecified), the outcome was inactive.

For the compound `C=C[C@@]1(C)CC(=O)[C@]2(O)[C@@]3(C)[C@@H](O)CCC(C)(C)[C@@H]3[C@H](O)[C@H](OC(C)=O)[C@@]2(C)O1`, the outcome was inactive.

For the compound `CCCC1CCCC(=O)O1` (stereo unspecified), the result was inactive.
